SMILES strings stand for the structures. Screen size: about 110,000 compounds; about 1,400 (1.3%) were called active. The sample holds actives, similar compounds and a random draw of the others, so the mix is not that of the screen.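 How the source made its calls: active means Z score or B-score, a plate-position-corrected score, falls beyond the plate's 99.7% confidence bounds, in either direction; inactive means both scores lie inside the 99.7% bounds.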

This assay deals with Sodium-dependent dopamine transporter (Homo sapiens) (UniProt Q01959). The experiment in a line: changed hDAT dopamine uptake under cocaine IC80, either direction, primary screen, cocaine antagonist project, cell-based, LLC-PK1 hDAT, [14C]-dopamine uptake, MLSMR (AID 449768).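 Further: scored against the spread of the other compound wells on the same plate.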 Conditions: LLC-PK1 hDAT cells, [14C]-dopamine uptake with cocaine IC80; at 10 µM; actives deviate in either direction.
Chain of Sodium-dependent dopamine transporter (Homo sapiens) (Q01959 whole entry, looked up): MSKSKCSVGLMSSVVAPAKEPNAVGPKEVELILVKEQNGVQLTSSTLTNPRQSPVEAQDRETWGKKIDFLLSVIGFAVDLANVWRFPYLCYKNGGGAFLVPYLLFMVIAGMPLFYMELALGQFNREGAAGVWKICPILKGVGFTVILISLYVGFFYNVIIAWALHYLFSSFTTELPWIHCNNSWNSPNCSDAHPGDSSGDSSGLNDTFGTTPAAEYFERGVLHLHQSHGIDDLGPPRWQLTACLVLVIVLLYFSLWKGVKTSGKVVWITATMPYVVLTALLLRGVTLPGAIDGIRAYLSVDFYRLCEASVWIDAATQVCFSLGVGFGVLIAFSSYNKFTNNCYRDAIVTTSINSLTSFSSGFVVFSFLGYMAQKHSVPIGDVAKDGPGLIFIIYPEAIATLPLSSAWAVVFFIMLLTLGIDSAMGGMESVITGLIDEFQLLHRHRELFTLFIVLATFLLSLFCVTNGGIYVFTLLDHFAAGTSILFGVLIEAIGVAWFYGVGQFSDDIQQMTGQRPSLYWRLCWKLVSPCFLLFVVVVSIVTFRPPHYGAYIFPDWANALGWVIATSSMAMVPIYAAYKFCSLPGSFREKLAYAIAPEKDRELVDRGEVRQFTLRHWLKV
`CC[C@@H](C)[C@@H](C(=O)N1CCN(C(=O)OC(C)(C)C)CC1)n1cc(CCC(=O)O)nn1`: the B-score is -0.83 (inactive).
The figure for `Cc1ccc(NC(=O)CN2CCc3ccccc3C2)cc1` is -0.0113 (inactive); for `COc1ccccc1NC(=O)CSc1nnc(-c2ccoc2C)n1CCc1ccccc1` it is 2.44 (active).
`CCOC(=O)CNC(=O)CSc1nnc(COc2ccc(Cl)cc2)n1CC`: the B-score is 0.0208 (inactive).
The figure for `Cc1nnc2sc(-c3ccco3)nn12` is -0.595 (inactive).
The figure for `O=C1CC2(CCCC2)Oc2ccc(Cl)cc21` is 0.175 (inactive); for `Cc1ccc(/C=N/NC(=O)C(NC(=O)c2ccccc2)c2n[nH]c(=O)c3ccccc23)cc1` (centres undefined) it is 5.41 (active).
The figure for `O=C(COc1ccccc1)NCc1ccc2c(c1)OCO2` is -0.475 (inactive); for `CCSc1nc2c(c(=O)[nH]1)C(c1cccnc1)C(C(=O)OC(C)C)=C(C)N2` (centres undefined) it is 2.12 (active); for `CCOC(=O)c1sc(NC(=O)CSc2nc3c(c(=O)n2-c2ccccc2)SCC3)c(C(=O)OCC)c1C` it is 0.723 (inactive).
Take `COC(=O)Nc1c(C)n(C)n(-c2ccccc2)c1=O`: the B-score is 0.348 (inactive).
In the case of `CCCn1c(SCC(=O)Nc2cccc(C(=O)OCC)c2)nnc1-c1ccoc1C` it was -0.483 (inactive).
Take `NC(=O)[C@H]1CC2(CC(c3cccc(NC(=O)[C@H]4CCC(=O)N4)c3)=NO2)CN1C(=O)c1ccccc1C(=O)c1ccccc1` (some centres undefined): the B-score is -0.797 (inactive).
The figure for `CC(C)[C@@H]1NC(=O)c2cc([N+](=O)[O-])cc(I)c2NCCC[C@@H](C(=O)NC(CC(=O)O)C(N)=O)NC(=O)[C@H](CO)NC1=O` (some centres undefined) is -0.454 (inactive).
In the case of `C1=C(CCNc2ncnc3c2cnn3-c2ccccc2)CCCC1` it was 1.22 (inactive); in that of `CCOC(=O)CNC(=O)CSc1nc2cccnc2n1CC`, -8.17 (active).
In the case of `CCOc1ccc(-c2nnn(CC(=O)N3CCN(c4ccc(OC)cc4)CC3)n2)cc1OCC`, the B-score is -0.869 (inactive).
In the case of `Cc1nc(-c2ccc(Cl)cc2)sc1C1(C)CC(c2ccccc2F)=NO1` (centres undefined) it was -0.519 (inactive); in that of `NC(=O)CC(NC(=O)Cc1cccc2ccccc12)c1ccc(NCc2cc(F)ccc2F)c([N+](=O)[O-])c1` (centres undefined), 0.0495 (inactive); in that of `O=C(Nc1ccccc1[N+](=O)[O-])C1C(c2ccccc2)=C1c1ccccc1`, -0.499 (inactive).
The figure for `COC(=O)c1ccc(C(=O)OC)c(NC(=S)N2CCCCC2)c1` is 0.301 (inactive); for `COc1ccc(NC(=O)ON=C2c3ccccc3-c3ccccc32)cc1` it is 3.84 (active); for `CNC(=O)c1[nH]cnc1C(=O)N[C@@H](CC(C)C)C(=O)OCc1ccccc1` it is -0.0072 (inactive).
In the case of `COC(=O)COc1cccc2c(=O)n(CC(=O)NCCc3ccc(OC)c(OC)c3)ccc12` it was -1.43 (inactive); in that of `COc1ccccc1NC(=O)CSc1nnc(C)n1CC1CCCO1` (centres undefined), -0.675 (inactive); in that of `Cc1c(C(=O)CN2CCOCC2)[nH]c2ccccc12`, -1.19 (inactive).
As for `CCOC(=O)N1CCN(C(=O)c2ccc3c(c2)N(Cc2ccc(C)cc2)CCS3)CC1`, the B-score was 0.333 (inactive).
In the case of `CCOC(=O)c1c(NC(=O)C(C)Sc2c[nH]c3ccccc23)sc2c1CCC2` (centres undefined) it was -0.485 (inactive); in that of `Cc1ccc(C(=O)N/N=C/c2sc(=O)n(Cc3cccc(C(=O)O)c3)c2Cl)cc1`, 0.653 (inactive).
In the case of `CCCCN1C(N)=NC[C@@H]1Cc1ccccc1` it was -0.466 (inactive); in that of `COc1ccccc1C1C2=C(COC2=O)Nc2cc3c(cc21)OCO3` (centres undefined), -2.97 (active); in that of `CC[C@H](C)[C@@H](C(=O)N1CCNCC1)n1cc([C@@H](N)Cc2ccc(O)cc2)nn1`, 0.00778 (inactive).
In the case of `CCc1nnc(SCc2cccc(F)c2)nc1CC` it was -0.0254 (inactive); in that of `CC1=C(N2CCN(c3ncccn3)CC2)CCC1=O`, 0.343 (inactive); in that of `CCCc1nc2c(C)cc(-c3nc4ccccc4n3C)cc2n1Cc1ccc(-c2ccccc2C(=O)O)cc1`, 3.87 (active).
`O=C(Nc1cccc2ccccc12)N1CCN(Cc2ccc3c(c2)OCO3)CC1`: the B-score was 0.465 (inactive).
In the case of `CC(N)C12CC3CC(CC(O)(C3)C1)C2` (centres undefined) it was -0.549 (inactive); in that of `COC(=O)C(NC(=O)c1ccc(OC)cc1)(Nc1ncc(S(=O)(=O)c2ccc([N+](=O)[O-])cc2)s1)C(F)(F)F` (centres undefined), 1.29 (inactive).
For `CCCCCC(=O)Nc1ccc2oc(-c3ccncc3)nc2c1`, the B-score is 1.15 (inactive).
With `Cn1cc(CCC(=O)NCc2ccc3c(c2)OCO3)c2ccccc21`, the B-score was 0.0949 (inactive).
In the case of `O=C(Cn1cnc2c(cnn2-c2ccccc2)c1=O)NCc1ccccc1` it was -0.925 (inactive).
The figure for `CCOC(=O)N1CCN(C(=O)c2ccc(S(=O)(=O)c3ccc(C)cc3)c(NC(C)=O)c2)CC1` is -7.14 (active).
The figure for `C#CCOCCOCCOCCNc1nc(N2CCN(C(=O)[C@H](CCC(=O)O)n3cc(C(N)CO)nn3)CC2)nc(N2CCN(C(=O)[C@H](CCCCN)n3cc(C(N)CC(C)C)nn3)CC2)n1` (some centres undefined) is -0.496 (inactive).
With `c1ccc(-c2[nH]ncc2-c2nc3ccccc3[nH]2)cc1`, the B-score is 0.018 (inactive).
In the case of `NC(=O)c1sc2nc3c(c(-c4ccccc4)c2c1N)CCC3` it was 0.0164 (inactive); in that of `N#CCc1c(C#N)c(N)nc(N2CCCC2)c1C#N`, -0.528 (inactive); in that of `CC1(C)OC(=O)N2CCc3ccccc3C21C` (centres undefined), -8.52 (active).
Turning to `O=C(Nc1ccc(S(=O)(=O)N2CCc3ccccc3C2)cc1)c1ccccc1`, the B-score is -0.732 (inactive).
In the case of `COc1ccc(C2/C=C\CN(CC(C)C)CC(=O)N2Cc2ccc(F)cc2)cc1` (centres undefined) it was -0.0164 (inactive).
The figure for `Cc1ccc(CNC(=O)c2ccc3c(c2)S(=O)(=O)c2ccccc2C3=O)cc1` is 0.00832 (inactive).
Take `CCS(=O)(=O)Nc1cc(C(=O)OC)ccc1C(=O)OC`: the B-score was 6.13 (active).
The figure for `FC(F)(F)c1nnc2sc(-c3ccco3)nn12` is -0.943 (inactive); for `CN1CCN(C(CNS(=O)(=O)c2cccs2)c2cccnc2)CC1` (centres undefined) it is -0.00301 (inactive); for `CCOC(=O)/C=C/CN(C(=O)OC(C)(C)C)S(=O)(=O)N1CC=CC1` it is -1.8e-05 (inactive).
In the case of `CCCc1nc2ccccc2c(C(=O)OCc2nnc(-c3cc(OC)c(OC)c(OC)c3)o2)c1CC` it was 0.135 (inactive); in that of `COC(=O)C1=C(N)Oc2cc(C)oc(=O)c2C1c1cccnc1` (centres undefined), 0.0204 (inactive); in that of `Cc1ncn(C23CC4CC(CC(O)(C4)C2)C3)n1`, -8.14 (active).
In the case of `CC(=O)NC(Cc1ccc(F)cc1)C(=O)O` (centres undefined) it was -0.111 (inactive); in that of `CCC(=O)Nc1cccc(C2=NOC3(C2)C[C@@H](C(N)=O)N(C(=O)c2cc([N+](=O)[O-])cc([N+](=O)[O-])c2C)C3)c1` (some centres undefined), -0.0284 (inactive); in that of `C#CCOCCOCCOCCNc1nc(N2CCN(C(=O)[C@H](C(C)C)n3cc(CCO)nn3)CC2)nc(N2CCN(C(=O)[C@H](C(C)C)n3cc(CCO)nn3)CC2)n1`, -0.703 (inactive).
Consider `Cc1ccc(S(=O)(=O)C(C#N)c2nc3ccccc3nc2N2CCCC2)cc1C` (centres undefined), for which the B-score was 1.69 (inactive).
For `Cc1cc(N2CCN(S(=O)(=O)c3ccc(C)c(C)c3)CC2)c2ccccc2n1`, the B-score is 3.23 (active).
The figure for `CC/C=C/C(=O)N1CC2(CC(c3cccc(NC(=O)CC)c3)=NO2)C[C@H]1C(N)=O` (some centres undefined) is 0.271 (inactive); for `COC(C[C@H](O)CC(=O)[C@@H](C)OCc1ccccc1)OC` it is -0.99 (inactive); for `O=C(Nc1nc2ccc(S(=O)(=O)N3CCCC3)cc2s1)C1CCCO1` (centres undefined) it is 2.39 (active).
In the case of `CCO[C@@H]1OC(C(N)=O)=C[C@H](c2ccc(Br)cc2)[C@H]1CCCO` it was -0.185 (inactive); in that of `CCCC[C@@H]1CN=C(N)N1CCCC`, 0.44 (inactive).
The figure for `Cc1cn(C)c(=O)n(C)c1=O` is -1.72 (inactive); for `COc1ccc(N2C(=O)C3CCCN3C2c2cccc(OC)c2)cc1` (centres undefined) it is -2.41 (active); for `NC(=O)CC[C@@H]1NC(=O)[C@H](CO)NC(=O)c2cc([N+](=O)[O-])cc(I)c2NCC[C@@H](C(N)=O)NC1=O` it is -0.848 (inactive).
For `Cc1ccccc1NC(=O)c1cc(S(=O)(=O)N2CCOCC2)cs1`, the B-score was -3.41 (active).
The figure for `C#Cc1ccc([C@@H]2C=C(C(=O)O)O[C@H](OCCCCO)C2)cc1` is -0.622 (inactive); for `COc1ccc2c(c1)CCNC2Cc1ccc(OC)c(O)c1` (centres undefined) it is -0.654 (inactive); for `C[C@H]1CC[C@]2(O[C@@H](CCO)C[C@@H](O)[C@@H]2O)O1` it is 0.279 (inactive).
For the molecule `C=C1C2C[C@H](O)C(C)(C)[C@@]2(O)[C@H](O)C[C@]23C[C@@](C)(O)[C@H](CC[C@H]12)[C@H]3O` (some centres undefined), the B-score was -0.371 (inactive).
Take `CC(C)(C)CN1C(=O)C(=O)NC[C@H]1Cc1cccc2ccccc12`: the B-score was 1.91 (inactive).
For `COP1(=O)C[C@@H](O)[C@@H](O)[C@@H](COCc2ccccc2)O1` (some centres undefined), the B-score is -0.427 (inactive).
In the case of `COCCN1C(=O)N[C@@H](c2ccccc2)C(C(=O)OC)=C1C` it was -0.275 (inactive); in that of `CC(=O)Nc1ccc(NC(=O)CSCc2cnn(-c3ccccc3)c2-n2cccc2)cc1`, 0.28 (inactive).
The figure for `CC(C)=CCc1c(O)c(CC=C(C)C)c2occ(-c3ccc(O)cc3)c(=O)c2c1O` is 1.79 (inactive); for `CCn1c(SCC(=O)Nc2nc3ccc(OC)cc3s2)nnc1-c1ccoc1C` it is 0.56 (inactive); for `Cc1cc(C)n(-c2nnc(C)n2NC(=O)c2cccc(Cl)c2)n1` it is -8.7 (active).
The figure for `COC(=O)c1ccc(NC(=O)C23CC4CC(C2)CC(n2cnc(Cl)n2)(C4)C3)cc1` is -1.17 (inactive); for `NC1=NC[C@@H](Cc2ccc(O)cc2)N1CC1CCCCC1` it is 0.203 (inactive).

For the origin of these results see PubChem BioAssay AID449768 (Vanderbilt High Throughput Screening Facility, 2010).
